CHT inh: inhibitors of human choline transporter CHT; Q9GZV3; CHT-expressing cells, membrane potential dye, choline response; hits give low values; B-score at 10 µM; 0.86% of 310,000 active;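 active = B-score over 3 SD under the library average, and starting fluorescence ratio not unusually high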;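 also: choline stimulus applied at its EC90 after an EC20 pre-addition; B-score computed on integrated fluorescence ratio after choline addition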
ANO1 block: mouse TMEM16A channel inhibition, primary screen. normalized B-score (activity score, 25-100; higher = stronger inhibition) at 10 µM. HEK293 TMEM16A/YFP iodide influx fluorescence, ionomycin. 1.2% of 310,000 active;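 active = ratio plate-corrected score three or more library SD toward inhibition, starting fluorescence score within five deviations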;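 also: score derived from kinetic fluorescence span divided by baseline fluorescence per well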
Rce1 inh: inhibitors of yeast Ras-converting enzyme; yeast membranes, quenched prenylated peptide cleavage fluorescence; AID 2563; calls only; 0.27% of 290,000 active; Q03530;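 active = fall in fluorescence gain of 50% or more versus controls, with final raw signal at or below 3038400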;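 also: plate controls were neutral control wells for no effect and wells lacking membranes for full effect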
Target sequence (Q03530 whole entry, looked up): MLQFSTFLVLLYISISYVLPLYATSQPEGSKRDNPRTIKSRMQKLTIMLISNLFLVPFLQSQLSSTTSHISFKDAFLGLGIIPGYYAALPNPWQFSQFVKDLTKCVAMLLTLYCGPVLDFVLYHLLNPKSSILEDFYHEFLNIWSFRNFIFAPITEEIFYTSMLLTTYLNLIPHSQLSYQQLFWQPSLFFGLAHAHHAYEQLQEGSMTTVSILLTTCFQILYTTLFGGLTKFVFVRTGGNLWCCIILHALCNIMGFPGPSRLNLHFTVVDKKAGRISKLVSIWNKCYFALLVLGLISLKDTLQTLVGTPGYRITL
CHT allo act: allosteric activators of human choline transporter CHT; 0.49% of 310,000 active; Q9GZV3; CHT-expressing cells, membrane potential dye, choline EC20; hits give high values; LV-AA mutant CHT in HEK293 cells; B-score at 10 µM;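 active = initial fluorescence not abnormally high and integrated response B-score, plate-corrected, over 3 SD above library mean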
TMEM16A act: activates or potentiates the mouse TMEM16A chloride channel; HEK293 TMEM16A/YFP-H148Q/I152L, iodide quench fluorescence; hits give low values; 0.3% of 340,000 active; B-score at 10 µM; AID 623877;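 active = fluorescence-ratio B-score plate-corrected deviation score at least 3 library SD below zero, with starting fluorescence score within 5 deviations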;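 also: channel opened by trigger with iodide after compound preincubation; score built on the fluorescence ratio of max minus min over baseline; more negative score means more quench and so TMEM16A activation or potentiation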
Kir21 block: Kir2.1 (mouse) channel inhibition | HEK293-Kir2.1, FluxOR thallium flux fluorescence; hits give low values | B-score at 10 µM | 0.85% of 310,000 active | AID 1672;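 active = fluorescence ratio B-score at or below minus 3 SD of library scores, with starting-brightness B-score within 2 SD, cut at about -4.2 in these data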;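 also: channel flux triggered by added potassium and thallium sulfate stimulus; B-score of peak minus minimum fluorescence over baseline after thallium stimulus; more negative B-score means stronger Kir2.1 block with less thallium influx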
* marks the source's active call; other numbers are inactive results; i = inactive; / = no result shown; + = active, no number. This is a sample that favours compounds with a hit; in the whole collection about 3.2% have one here.

SMILES	CHT inh	ANO1 block	Rce1 inh	CHT allo act	TMEM16A act	Kir21 block
CC1=NOC(=O)/C1=C\c1ccc(-c2cc(Cl)ccc2Cl)o1	i	i	i	i	-5.4*	-0.07
CCCCCCCNC(=O)c1ccc(N2CCC3(CC2)OCCO3)c([N+](=O)[O-])c1	i	100*	i	i	i	0.67
NC(=NCCc1c[nH]c2ccccc12)NC(=O)c1ccc(Cl)cc1	i	100*	i	i	i	-3.6
COc1cc(C(=O)Nc2ccc3c(c2)nc(C)n3C)cc(OC)c1OC	i	i	i	6.5*	i	0.66
C#CCOCCOCCOCCNc1nc(N2CCN(C(=O)[C@H](CCCCN)n3cc([C@@H](N)C(C)CC)nn3)CC2)nc(N2CCN(C(=O)[C@H](Cc3cc4ccccc4[nH]3)n3cc([C@@H](N)CC(C)C)nn3)CC2)n1 (stereo partly drawn)	i	i	i	i	-18*	-0.15
O=C(Nc1ccc2nc(N3CCOCC3)sc2c1)c1ccc(F)cc1	/	/	/	/	i	/
Cc1ccc(-c2ccc(C(=O)Nc3ccccc3)o2)c2ccccc12	i	i	i	i	i	0.9
O=C(NCC1CCCCC1)c1ccc(F)cc1Cl	i	i	i	i	i	-1
Cc1[nH][nH]c(=O)c1C(c1ccc(-c2ccc(F)cc2)o1)c1c(C)[nH][nH]c1=O	i	i	i	i	i	-5.3*
CCc1c(C)sc2nc(C(C)C)nc(SCC(=O)N3CCc4ccccc4C3)c12	i	100*	i	i	/	0.01
O=C(NNC(=S)Nc1ccc(F)c(Cl)c1)C1CC1	i	i	i	i	i	-1.1
O=C(CSc1nccc(=O)[nH]1)NC1CCCCCC1	/	/	/	/	i	/
Cc1ccc(S(=O)(=O)Nc2cc(Cl)c(O)cc2C)cc1	i	i	i	i	i	-5.6*
N#CC1=C(N)Oc2ccc3ccc(O)cc3c2C1c1ccsc1 (stereo not drawn)	/	/	i	/	i	-5*
CN(C)c1nc(Nc2ccccc2)nc(N(C)C)n1	i	i	i	i	i	1.1
CSc1nc2n(n1)C(C)C1=C(CCCC1=O)N2 (stereo not drawn)	i	i	i	i	i	2.3
OCCOCCn1c(-c2ccccc2)nc(=S)c2c1CCCC2	i	i	i	6.4*	i	0.79
CC(=O)N1c2c(cc(Br)cc2S(=O)(=O)N2CCN(c3ccccc3F)CC2)CC1C (stereo not drawn)	i	25*	i	i	i	0.15
COc1ccccc1-n1cnc2cc(NCc3ccco3)ccc21	i	i	i	13*	i	-0.02
C=CCNCCOCCOc1ccc(Cl)cc1C(C)(C)C	i	i	i	i	i	-11*
O=C(c1ccc2ccccc2c1)C1CCCN(C(=O)c2noc3c2CCCC3)C1 (stereo not drawn)	i	25*	i	i	i	0.58
O=C(Nc1cccc(Cl)c1)N(Cc1nc2ccccc2c(=O)[nH]1)Cc1cccs1	i	i	i	i	i	2.4
OCCN1CCN(CC/C=C2/c3ccccc3CSc3ccccc32)CC1	i	i	i	i	i	-2.2
Cc1ccnc(NC(=O)c2ccc(COc3ccc(Cl)cc3)o2)c1	i	i	i	i	-10*	0.82
CC1Oc2ccccc2N(Cc2ccc(F)cc2)C1=O (stereo not drawn)	i	i	i	i	i	-0.43
SMILES	CHT inh	ANO1 block	Rce1 inh	CHT allo act	TMEM16A act	Kir21 block
COC(=O)C1=C(C)N(Cc2ccccc2)C(=NCCc2cccnc2)N[C@H]1c1ccccc1	i	i	i	i	i	-11*
CCc1ccc(S(=O)(=O)NCCc2csc(C)n2)s1	i	i	i	i	i	-0.8
COn1c2c(c3c4no[n+]([O-])c4ccc31)CCCC2	i	i	i	i	i	-0.25
O=C(O)c1nn(Cc2nc3ccccc3o2)c(=O)c2ccccc12	i	i	i	i	-4.8*	-0.65
COc1cccc(C(C(=O)NC(C)(C)C)N(CCC(C)C)C(=O)CCC(=O)Nc2cc(C)on2)c1OC (stereo not drawn)	i	i	i	i	i	1.2
O=C1C2CCCCC2C(=O)N1c1ccc(S(=O)(=O)Nc2ncccn2)cc1 (stereo not drawn)	i	i	i	i	i	0.34
COc1cccc(NC(=O)Cc2cn(C)c3ccccc23)c1	i	i	i	i	i	0.99
Cc1ccc(S(=O)(=O)N(CC(=O)NCCC2=CCCCC2)Cc2ccccc2F)cc1	i	25*	/	i	i	0.62
Cc1cccc(OCCCN2C(=O)C(=O)c3cc(C)ccc32)c1	i	i	+	i	i	0.71
CCC(C(=O)NCCC1=CCCCC1)c1ccccc1 (stereo not drawn)	i	i	i	i	i	-5.6*
NC(C(=O)O)C1ON=C(Cl)C1O (stereo not drawn)	/	/	/	/	i	/
CCOc1ncccc1C(=O)Nc1nnc(C2CC2)s1	i	i	i	i	i	0.06
O=C(NCCCN1CCOCC1)/C(=C/c1cccs1)NC(=O)c1ccccc1	i	i	i	i	i	0.61
COc1ccc(-c2c(-c3ccsc3)oc3ccc(N4CCOCC4)cc23)cn1	i	i	+	i	i	-1.9
COc1ccc(Cl)cc1C(=O)CSc1nc(N)cc(N)n1	i	i	i	i	i	-4.7*
COC(=O)c1c(C)cccc1C1CN=NC12Cc1ccccc1C2=O (stereo not drawn)	/	/	/	/	-7.4*	/
Cc1c(C)c2ccc(OC(C)C(=O)NC3CC(C)(C)NC(C)(C)C3)cc2oc1=O (stereo not drawn)	i	i	i	i	i	-0.49
COc1ccc(S(=O)(=O)Nc2cc(C)ccc2OC)cc1C	i	i	i	i	i	-7*
O=c1cc(-c2ccccc2)oc2ccc(O)cc12	i	i	i	i	i	1.7
CC1=NN(C(=O)c2ccc(Cn3nc(C)c([N+](=O)[O-])c3C)cc2)C(O)(C(F)(F)F)C1 (stereo not drawn)	i	i	i	i	i	0.78
Cc1oc2c(CN3CCCC3)c(O)ccc2c(=O)c1-c1ccc(Br)cc1	i	i	+	i	i	0.25
N#CC1(Nc2ccccc2)C(=O)Nc2ccccc21 (stereo not drawn)	i	i	i	i	i	-0.65
O=C(C1CC(=O)N(C2CCCC2)C1)N1CCN(c2ccccc2F)CC1 (stereo not drawn)	i	i	i	i	i	0.8

Assay outcomes deposited in PubChem BioAssay by several laboratories.
